29 compounds from PubChem BioAssay can be followed below.

Each structure is given as a SMILES string. A number with no mark means an inactive call. This is one part of the list. The source made the active and inactive calls. Cut-off read from the data, not from the text of the source, unless noted: active = inhibition above about 25%; inactive = the rest.

Experiment [1] deals with Nuclear receptor coactivator 1 (Homo sapiens) (UniProt Q15788). The experiment can be described thus: NCOA1 GAL4-fusion reporter inhibition – cell-based, luminescence, quadruplicate, confirmation (AID 588820;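 active = mean inhibition above 46.68%, the untreated control wells mean plus 3 SD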;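 note: 0% = DMSO wells and 100% = gossypol 36 µM treated wells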). The conditions noted are these: HEK293 GAL4-SRC1 luciferase reporter, at 3.6 µM, stronger effect = higher value. (A reporter such as luciferase makes a cellular process visible.)

Experiment [2] can be described thus: repression of VP16-driven luciferase reporter – cell-based, luminescence, high throughput, counter-screen for SRC1 inhibitor project (AID 588824). The conditions noted are these: cell-based VP16 transactivation luciferase luminescence; at 3.6 µM; stronger effect = higher value.
A short description of experiment [3]: StAR promoter reporter inhibitors, counter-screen for LRH-1 inverse agonist project, cell-based, luminescence, high throughput (AID 651611; in the data active = inhibition above about 28%). As to conditions: StAR promoter luciferase reporter counterscreen, at 3.6 µM, stronger effect = higher value. (Counterscreens check selectivity or assay interference.)
The target in experiment [4] is Nuclear receptor subfamily 5 group A member 2 (Homo sapiens) (UniProt O00482). The experiment can be described thus: NR5A2 activity suppression in reporter cells – cell-based, luminescence, confirmation (AID 651613; in the data active = inhibition above about 42%;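 note: HEK293T cells co-transfected with LRH-1 and StAR promoter luciferase reporter; 0% = vehicle wells and 100% = parental cells lacking receptor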). As to conditions: cell-based LRH-1 luciferase reporter, inverse agonism; at 3.6 µM; stronger effect = higher value.
Experiment [5] deals with Steroidogenic factor 1 (Homo sapiens) (UniProt Q13285). The experiment in a line: inverse agonism at SF1 nuclear receptor – cell-based, luminescence, high throughput, counter-screen for LRH-1 inverse agonist project (AID 651614; in the data active = inhibition above about 44%;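 note: cells cotransfected with StAR promoter reporter and SF1 expression vector; 0% = vehicle on cells with receptor and 100% = vehicle on cells lacking receptor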). The conditions noted are these: cell-based SF1 luciferase reporter, at 3.6 µM, stronger effect = higher value.
The nature of experiment [6]: compounds suppressing VP16-driven luciferase signal – cell-based, luminescence, high throughput, counter-screen for LRH-1 inverse agonist project (AID 651615; in the data active = inhibition above about 33%). The conditions noted are these: Gal4-VP16 luciferase reporter cells, at 3.6 µM, stronger effect = higher value.
Experiment [7] concerns the target Photoreceptor-specific nuclear receptor (Homo sapiens) (UniProt Q9Y5X4). The experiment in a line: retest of NR2E3-NCOR disrupting agonists – cell-based, luminescence, CHO-S two-hybrid, confirmation (AID 624378;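 active = average inhibition above a cutoff equal to the mean inhibition of all tested compounds plus one SD, cut at about 70% in these data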;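 note: 0% = DMSO in NR2E3 cells and 100% = DMSO in cells lacking NR2E3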). The conditions noted are these: CHO-S mammalian two-hybrid NR2E3-NCOR, luciferase luminescence; at 3.98 µM; stronger effect = higher value.
Experiment [8] in a line: nonselective effects on VP16 transactivation – cell-based, luminescence, CHO-S, high throughput, counter-screen for NR2E3 agonist project, confirmation (AID 624379;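 active = mean inhibition above a cutoff equal to the average over all tested compounds plus one standard deviation, cut at about 70% in these data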;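 note: 0% = DMSO with VP16-transfected cells and 100% = DMSO with cells lacking VP16; higher means less reporter light so more repression of VP16 activity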). The conditions noted are these: CHO-S GAL4-VP16 luciferase reporter, at 3.98 µM, stronger effect = higher value.
A short description of experiment [9]: VP16-driven transactivation reporter suppression – cell-based, luminescence, HEK293, counter-screen for COUP-TFII antagonist project (AID 687007; in the data active = inhibition above about 13%). The conditions noted are these: HEK293 Gal4-VP16 luciferase reporter, at 8.5 µM, stronger effect = higher value.
Experiment [10] concerns the target COUP transcription factor 2 (Homo sapiens) (UniProt P24468). The experiment in a line: retest of COUP-TFII reporter suppressors – cell-based, luciferase reporter, HEK293, triplicate, confirmation (AID 687008;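 active = mean inhibition over three repeats above a set limit taken from the earlier primary screen, cut at about 38% in these data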;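 note: 100% = cells given the luciferase reporter alone without the COUP-TF2 vector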). As to conditions: HEK293 NGFI-A luciferase reporter, luminescence; at 8.5 µM; stronger effect = higher value.
A short description of experiment [11]: reduced OD of V66 E. coli with T4 gene 2 phage – absorbance, RecBCD inhibitor project, confirmation (AID 651982;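 active = mean inhibition over triplicates exceeding the hit threshold derived in the original primary screen, cut at about 11% in these data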). As to conditions: E. coli V66 + T4 2- phage, growth OD; at 11.9 µM; stronger effect = higher value.
Experiment [12] is described as follows: bacterial growth inhibition – absorbance, high throughput, counter-screen for RecBCD inhibitor project (AID 651983; in the data active = inhibition above about 20%;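 note: E. coli strain V66 grown with compound alone and no phage infection; 0% = bacteria with DMSO vehicle only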). The conditions noted are these: E. coli viability, absorbance (OD) growth; at 11.9 µM; stronger effect = higher value.
Experiment [13] can be described thus: reduced optical density, T4-challenged addAB+ bacteria – absorbance, E. coli V3065, T4 phage, counter-screen for RecBCD inhibitor project, confirmation (AID 651984;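 active = mean inhibition above the solvent-only control wells' mean plus 3 SD, cut at about 22% in these data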;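 note: higher means less bacterial growth from phage killing when AddAB is blocked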). The conditions noted are these: E. coli expressing H. pylori AddAB + T4 phage, OD growth; at 11.9 µM; stronger effect = higher value; gene 2 mutant T4, recBCD-deleted host.
The target of experiment [14] is Oxysterols receptor LXR-beta (Homo sapiens) (UniProt P55055). The experiment in a line: nonspecific reporter activation via LXR – cell-based, luminescence, HEK293, H. contortus campaign, counter-screen for hcDAF-12 agonist project, confirmation (AID 743027;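 active = mean percent activation of the reporter above a cutoff set as the average over tested compounds plus their standard deviation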). As to conditions: HEK293 Gal4-LXR tk-luc reporter, 24 h, at 6.8 µM, stronger effect = higher value, normalized: DMSO 0%, positive control 100%.

The test system of experiment [15] is Nuclear hormone receptor DAF-12 (Haemonchus contortus). The experiment in a line: hcDAF-12 luciferase reporter activation, retest – cell-based, luminescence, HEK293, lit1-tk-luc, triplicate, confirmation (AID 743032;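 active = mean activation across triplicate tests above the threshold derived from the earlier primary screen, cut at about 5.5% in these data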;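 note: 0% = DMSO only wells and 100% = 3 µM Δ7-dafachronic acid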). The conditions noted are these: HEK293 hcDAF-12 lit1-tk-luc reporter, at 6.8 µM, stronger effect = higher value, % of Δ7-dafachronic acid response.
For experiment [16], the target named is Receptor-interacting serine/threonine-protein kinase 2 (Homo sapiens) (UniProt O43353). The experiment can be described thus: inhibitors of RIPK2 association with NOD2 – fluorescence, CHO cells, BLA complementation, triplicate, confirmation (AID 624370;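 active = mean inhibition across replicates above a set limit taken from the earlier primary screen, cut at about 21% in these data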;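 note: 0% = DMSO-only wells and the high end = clavulanate BLA-blocked wells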). The conditions noted are these: CCF4 FRET, at 4.98 µM, stronger effect = higher value.
Experiment [17] can be described thus: BLA reporter readout interference – cell-based, CHO-K1 CMV-bla, CCF4 FRET, fluorescence, artefact control for NOD2-RIPK2 interaction inhibitor project, confirmation (AID 624371;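 active = mean inhibition above the low-control mean inhibition plus three low-control SD, cut at about 11% in these data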;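 note: 0% = DMSO only wells and 100% = clavulanate high control wells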). The conditions noted are these: CCF4 FRET ratio, counterscreen, at 4.98 µM, stronger effect = higher value.
The subject of experiment [18] is transactivating tegument protein VP16 (Human herpesvirus 1). The experiment in a line: compounds suppressing VP16-driven luciferase signal – cell-based, luminescence, single concentration, counter-screen for SRC2 inhibitor project (AID 652007; in the data active = inhibition above about 36%). As to conditions: cell-based VP16 transactivation luciferase reporter, at 8.9 µM, stronger effect = higher value.
The target of experiment [19] is Nuclear receptor coactivator 2 (Homo sapiens) (UniProt Q15596). The experiment can be described thus: inhibition of GAL4-SRC2 driven luciferase expression – cell-based, luminescence, HEK293, triplicate, confirmation (AID 652008;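 active = mean inhibition above 46.5%, the solvent-only control mean plus 3 SD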;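 note: 0% = DMSO-treated cells and 100% = Gossypol at 36 µM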). The conditions noted are these: HEK293 GAL4-SRC2 luciferase reporter, at 8.9 µM, stronger effect = higher value.
The subject of experiment [20] is DAF-12 nuclear receptor (Heterodera glycines), GAL4-LBD fusion. The experiment can be described thus: hgDAF-12 GAL4 fusion reporter activation, retest – cell-based, luminescence, HEK293, GAL4-LBD fusion, confirmation (AID 743050;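 active = mean activation over triplicate wells above the hit cutoff derived from the earlier primary screen, cut at about 11% in these data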;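 note: 0% = DMSO low control and 100% = 2 mM sodium butyrate high control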). As to conditions: HEK293 GAL4-hgDAF12 luciferase reporter, agonist mode; at 6.8 µM; stronger effect = higher value; percent of butyrate response.
Experiment [21] concerns the target Oxysterols receptor LXR-beta (Homo sapiens) (UniProt P55055). The experiment in a line: nonspecific reporter activation via LXR – cell-based, luminescence, HEK293, H. glycines campaign, counter-screen for hgDAF-12 agonist project, confirmation (AID 743051;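 active = mean activation of the triplicate above a set limit carried over from the primary screen, none filed active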). As to conditions: HEK293 Gal4-LXR luciferase reporter, 24 h; at 6.8 µM; stronger effect = higher value.

Sequence of Nuclear receptor coactivator 1 (Homo sapiens) (Q15788 whole entry, looked up, the tested form may be a part): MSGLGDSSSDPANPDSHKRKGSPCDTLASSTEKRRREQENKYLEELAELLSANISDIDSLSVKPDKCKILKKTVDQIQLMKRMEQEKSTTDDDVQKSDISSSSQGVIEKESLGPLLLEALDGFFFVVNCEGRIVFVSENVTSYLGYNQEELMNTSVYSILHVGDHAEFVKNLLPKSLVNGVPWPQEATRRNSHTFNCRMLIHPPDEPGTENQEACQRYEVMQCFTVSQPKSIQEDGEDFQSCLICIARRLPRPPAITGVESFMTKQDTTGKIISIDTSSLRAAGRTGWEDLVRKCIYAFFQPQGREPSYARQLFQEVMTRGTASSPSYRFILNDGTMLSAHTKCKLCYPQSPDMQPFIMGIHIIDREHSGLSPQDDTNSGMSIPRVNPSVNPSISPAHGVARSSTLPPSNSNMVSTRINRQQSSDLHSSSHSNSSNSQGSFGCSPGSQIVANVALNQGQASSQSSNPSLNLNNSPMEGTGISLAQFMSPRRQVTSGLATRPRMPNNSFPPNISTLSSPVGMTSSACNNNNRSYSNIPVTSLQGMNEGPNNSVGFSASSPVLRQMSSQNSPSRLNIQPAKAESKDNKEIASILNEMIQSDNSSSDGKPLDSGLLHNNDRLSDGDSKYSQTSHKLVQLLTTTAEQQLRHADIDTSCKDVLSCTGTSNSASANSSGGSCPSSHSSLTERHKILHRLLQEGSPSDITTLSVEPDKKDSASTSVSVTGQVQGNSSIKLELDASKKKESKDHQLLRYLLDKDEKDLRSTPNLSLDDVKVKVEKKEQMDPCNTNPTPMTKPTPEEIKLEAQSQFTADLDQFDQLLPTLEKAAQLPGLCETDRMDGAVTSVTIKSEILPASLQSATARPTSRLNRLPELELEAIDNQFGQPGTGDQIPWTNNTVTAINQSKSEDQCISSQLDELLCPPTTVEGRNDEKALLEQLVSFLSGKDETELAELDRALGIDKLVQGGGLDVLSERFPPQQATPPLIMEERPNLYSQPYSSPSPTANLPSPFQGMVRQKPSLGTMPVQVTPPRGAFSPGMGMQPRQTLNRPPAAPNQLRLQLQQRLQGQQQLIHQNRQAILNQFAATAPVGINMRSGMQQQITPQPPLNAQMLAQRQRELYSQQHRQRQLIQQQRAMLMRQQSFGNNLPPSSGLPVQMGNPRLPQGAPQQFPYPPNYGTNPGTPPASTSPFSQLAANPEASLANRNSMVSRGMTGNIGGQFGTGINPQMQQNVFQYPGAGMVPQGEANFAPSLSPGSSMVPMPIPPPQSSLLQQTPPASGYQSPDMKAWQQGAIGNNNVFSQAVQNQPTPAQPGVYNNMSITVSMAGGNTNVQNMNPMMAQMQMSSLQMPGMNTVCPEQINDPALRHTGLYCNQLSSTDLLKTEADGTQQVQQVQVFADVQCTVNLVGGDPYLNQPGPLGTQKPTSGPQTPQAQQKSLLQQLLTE
Sequence of Steroidogenic factor 1 (Homo sapiens) (Q13285 whole entry, looked up, the tested form may be a part): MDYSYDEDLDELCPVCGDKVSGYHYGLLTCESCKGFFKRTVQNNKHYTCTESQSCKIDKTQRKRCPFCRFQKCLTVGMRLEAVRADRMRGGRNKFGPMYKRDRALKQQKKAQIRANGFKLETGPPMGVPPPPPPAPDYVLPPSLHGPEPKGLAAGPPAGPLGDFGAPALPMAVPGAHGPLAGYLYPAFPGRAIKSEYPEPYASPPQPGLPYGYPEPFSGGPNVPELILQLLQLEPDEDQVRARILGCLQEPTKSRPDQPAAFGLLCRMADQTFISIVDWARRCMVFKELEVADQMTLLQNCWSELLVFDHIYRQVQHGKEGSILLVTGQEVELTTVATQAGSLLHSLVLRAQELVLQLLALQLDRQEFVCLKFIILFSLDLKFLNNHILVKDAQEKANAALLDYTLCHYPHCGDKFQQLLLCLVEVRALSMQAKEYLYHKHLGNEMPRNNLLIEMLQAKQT
Sequence of Nuclear receptor subfamily 5 group A member 2 (Homo sapiens) (O00482 whole entry, looked up): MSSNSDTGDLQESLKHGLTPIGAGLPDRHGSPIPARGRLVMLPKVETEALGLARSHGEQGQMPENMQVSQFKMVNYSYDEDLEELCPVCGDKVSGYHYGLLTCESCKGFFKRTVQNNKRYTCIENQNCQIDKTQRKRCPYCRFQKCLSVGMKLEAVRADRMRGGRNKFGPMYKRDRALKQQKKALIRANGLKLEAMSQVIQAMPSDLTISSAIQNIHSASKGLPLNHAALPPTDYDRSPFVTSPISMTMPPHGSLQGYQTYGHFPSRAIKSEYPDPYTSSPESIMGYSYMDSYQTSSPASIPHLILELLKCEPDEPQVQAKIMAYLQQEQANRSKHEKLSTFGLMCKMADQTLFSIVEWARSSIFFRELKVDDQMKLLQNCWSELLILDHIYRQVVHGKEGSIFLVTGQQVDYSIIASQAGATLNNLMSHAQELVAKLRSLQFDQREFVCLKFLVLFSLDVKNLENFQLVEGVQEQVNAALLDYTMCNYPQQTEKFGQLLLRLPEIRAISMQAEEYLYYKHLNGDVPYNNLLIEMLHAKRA
Sequence of Receptor-interacting serine/threonine-protein kinase 2 (Homo sapiens) (O43353 whole entry, looked up): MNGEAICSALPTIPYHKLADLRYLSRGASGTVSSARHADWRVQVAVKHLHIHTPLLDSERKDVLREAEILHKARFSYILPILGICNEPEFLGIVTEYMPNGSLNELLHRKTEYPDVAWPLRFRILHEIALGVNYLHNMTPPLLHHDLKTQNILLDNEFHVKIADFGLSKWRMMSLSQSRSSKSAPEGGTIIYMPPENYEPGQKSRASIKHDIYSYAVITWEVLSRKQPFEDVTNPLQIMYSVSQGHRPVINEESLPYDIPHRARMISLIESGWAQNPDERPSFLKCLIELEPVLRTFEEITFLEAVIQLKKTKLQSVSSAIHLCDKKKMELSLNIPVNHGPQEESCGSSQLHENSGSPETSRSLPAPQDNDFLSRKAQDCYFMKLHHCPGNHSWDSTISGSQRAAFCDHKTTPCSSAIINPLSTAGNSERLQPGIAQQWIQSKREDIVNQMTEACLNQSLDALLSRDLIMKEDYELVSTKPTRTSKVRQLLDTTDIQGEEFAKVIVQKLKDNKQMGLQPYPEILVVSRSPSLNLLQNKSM
Sequence of Oxysterols receptor LXR-beta (Homo sapiens) (P55055 whole entry, looked up, the tested form may be a part): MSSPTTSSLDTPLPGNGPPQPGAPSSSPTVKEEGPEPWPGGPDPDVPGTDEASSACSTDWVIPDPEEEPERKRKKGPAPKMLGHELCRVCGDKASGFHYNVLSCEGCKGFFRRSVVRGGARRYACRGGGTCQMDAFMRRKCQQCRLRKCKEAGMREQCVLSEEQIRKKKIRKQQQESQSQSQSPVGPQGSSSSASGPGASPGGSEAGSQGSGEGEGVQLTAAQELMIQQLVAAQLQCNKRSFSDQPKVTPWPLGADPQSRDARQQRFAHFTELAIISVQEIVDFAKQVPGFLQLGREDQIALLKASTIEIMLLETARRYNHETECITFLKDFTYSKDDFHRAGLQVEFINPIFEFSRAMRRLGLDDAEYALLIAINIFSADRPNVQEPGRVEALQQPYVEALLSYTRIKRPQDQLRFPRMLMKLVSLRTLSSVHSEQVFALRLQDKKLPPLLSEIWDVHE
Sequence of Nuclear receptor coactivator 2 (Homo sapiens) (Q15596 whole entry, looked up, the tested form may be a part): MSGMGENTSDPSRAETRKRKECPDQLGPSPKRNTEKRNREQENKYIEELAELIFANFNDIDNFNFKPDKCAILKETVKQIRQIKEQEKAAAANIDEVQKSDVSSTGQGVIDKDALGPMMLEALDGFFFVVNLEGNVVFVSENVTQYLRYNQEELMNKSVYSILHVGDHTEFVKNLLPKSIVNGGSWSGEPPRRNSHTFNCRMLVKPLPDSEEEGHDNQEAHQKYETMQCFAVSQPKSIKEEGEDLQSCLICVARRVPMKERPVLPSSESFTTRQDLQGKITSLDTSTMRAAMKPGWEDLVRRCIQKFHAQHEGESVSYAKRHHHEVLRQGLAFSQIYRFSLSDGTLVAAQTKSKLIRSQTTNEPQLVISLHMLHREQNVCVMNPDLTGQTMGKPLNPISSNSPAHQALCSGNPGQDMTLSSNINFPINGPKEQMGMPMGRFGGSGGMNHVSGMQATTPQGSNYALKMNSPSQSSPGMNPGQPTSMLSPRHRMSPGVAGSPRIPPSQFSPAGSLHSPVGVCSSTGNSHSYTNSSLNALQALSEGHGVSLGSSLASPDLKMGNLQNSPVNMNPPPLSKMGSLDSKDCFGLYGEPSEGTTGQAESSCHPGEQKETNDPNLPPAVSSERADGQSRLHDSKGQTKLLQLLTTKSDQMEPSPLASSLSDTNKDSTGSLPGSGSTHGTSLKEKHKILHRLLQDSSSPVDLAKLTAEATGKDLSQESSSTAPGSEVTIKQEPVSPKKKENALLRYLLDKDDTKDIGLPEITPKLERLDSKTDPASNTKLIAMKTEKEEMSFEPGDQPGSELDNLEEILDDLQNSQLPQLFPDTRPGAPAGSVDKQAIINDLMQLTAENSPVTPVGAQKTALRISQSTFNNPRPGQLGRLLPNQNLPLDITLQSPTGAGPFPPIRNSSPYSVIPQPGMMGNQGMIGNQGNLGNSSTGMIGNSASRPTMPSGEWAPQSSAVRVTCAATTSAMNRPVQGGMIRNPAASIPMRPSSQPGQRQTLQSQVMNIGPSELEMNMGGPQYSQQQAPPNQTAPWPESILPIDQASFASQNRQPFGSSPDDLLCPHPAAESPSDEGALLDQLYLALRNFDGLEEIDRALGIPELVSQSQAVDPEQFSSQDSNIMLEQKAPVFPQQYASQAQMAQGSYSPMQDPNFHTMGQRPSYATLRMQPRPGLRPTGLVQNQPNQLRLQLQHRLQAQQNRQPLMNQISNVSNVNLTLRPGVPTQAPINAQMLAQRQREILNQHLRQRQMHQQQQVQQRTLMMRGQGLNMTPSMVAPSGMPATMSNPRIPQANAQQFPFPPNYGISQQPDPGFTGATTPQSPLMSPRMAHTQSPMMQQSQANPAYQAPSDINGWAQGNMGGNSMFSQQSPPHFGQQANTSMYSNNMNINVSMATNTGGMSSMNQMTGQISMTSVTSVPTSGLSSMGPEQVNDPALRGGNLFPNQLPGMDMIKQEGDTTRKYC

One may read the inhibition as the drop in the measured response relative to a control, in per cent. On to `NC(=O)[C@H]1CC2(CC(c3cccc(NC(=O)COc4ccc(Cl)cc4)c3)=NO2)CN1C(=O)Cc1ccc([N+](=O)[O-])cc1` (stereo not given in full), for which the inhibition is 8.04% in experiment [1]; 39.5% (active) in [2]; 13.5% in experiment [3]; 55.8% (active) in [4]; 50.3% (active) in [5]; 52.5% (active) in experiment [6].

Take `COc1ccc(NC(=O)c2cc3c(s2)CCC(C)C3)cc1S(=O)(=O)N1CCOCC1` (stereo not given): the inhibition in experiment [1] is 9.02%; in experiment [2], 25.1%.

As to `O=C(Cc1cccs1)N(CC1CCCO1)C1(C(=O)NC2CCCC2)CCCCC1` (stereo not given), the inhibition in experiment [1] was 3.51%; in experiment [2] it was 17.6%.

For the compound `CN1CCN(c2ccc(CNS(=O)(=O)Cc3cccc(C(F)(F)F)c3)cc2)CC1`, the inhibition in experiment [1] is -13.6%; in experiment [2], 26.4% (active); in [3] it was 15.4%; in experiment [4] it was 69.8% (active); in experiment [5], 68.1% (active); in experiment [6], 40.1% (active).

As for `O=C(Nc1nc(-c2ccccn2)cs1)c1cccc(-n2cnnn2)c1`, the inhibition in [1] was 17.6%; in experiment [2] it was 7.13%.

With `CCCC(C)NC(=O)C1c2ccccc2Oc2ccccc21` (stereo not given), the figures for the inhibition in experiment [1] and in [2] were -0.82% and -7.9%, respectively.

`COc1ccc(C(=O)NCCN(C)C)c2nc3ccccc3cc12`: the inhibition in experiment [1] was 20.7%; in experiment [2], 39.4% (active); in experiment [3], 63.9% (active); in experiment [4], 77.7% (active); in experiment [5], 60% (active); in experiment [6] it was 65.3% (active).

On to `CC1(c2ccc3ccccc3c2)NC(=O)N(CC(=O)N2CCN(Cc3ccccc3)CC2)C1=O` (stereo not given), for which the inhibition in experiment [1] was -20.6%; in experiment [2], 37.1% (active); in experiment [3], 12.2%; in experiment [4], 55.8% (active); in experiment [5] it was 58% (active); in experiment [6] it was 48.8% (active).

Turning to `O=C(CSc1nnnn1C1CC2CCC1C2)Nc1ccnc2ccccc12` (stereo not given), the inhibition in [1] was -14.4%; in experiment [2], 44.7% (active); in experiment [3] it was 30% (active); in [4], 61% (active); in experiment [5], 56.1% (active); in experiment [6] it was 59.1% (active).

For `CCNC(=O)C1(C)CCN(C(=O)c2ccc(F)cc2Cl)C1` (stereo not given), the inhibition is 4.79% in experiment [1] and 3.22% in experiment [2].

For the compound `CSc1sc(C(=O)NC(=O)NCc2cccnc2)c(C)c1-c1ccon1`, the results for the inhibition in [1] and in [2] were 3.32% and 1.48%, respectively.

For the compound `CC(=NNC(=S)N1CCCCC1)c1ccccn1`, the inhibition in experiment [1] was 36.5%; in experiment [2] it was 61.5% (active); in [3] it was 70.5% (active); in experiment [4] it was 95.3% (active); in experiment [5] it was 82.2% (active); in experiment [6], 52.6% (active).

As to `O=C(CSC1=NS(=O)(=O)c2cc(Cl)ccc2N1)Nc1ccccc1C(F)(F)F`, the inhibition is -22.4% in [1] and -12.3% in [2].

`CN(Cc1ccccc1)C(=O)c1ccc(NC(=O)Cc2ccc(NC(=O)C3CCCN(C(=O)CCc4ccccc4)C3)cc2)cc1` (stereo not given): the inhibition in experiment [1] was -11.5%; in experiment [2], 37.6% (active); in [3] it was 29% (active); in experiment [4] it was 62.2% (active); in experiment [5] it was 64.3% (active); in experiment [6] it was 55.8% (active).

Consider `COc1cccc(NC2=NC3(CCCCC3)N=C(N)N2)c1`, for which the inhibition in experiment [1] was -9.2%; in experiment [2], 9.05%.

For `C#Cc1ccc(NC(=O)C2(C)CCN2C(=O)Cc2ccc(-c3ccccc3)cc2)cc1` (stereo not given), the inhibition was 12.8% in experiment [1]; 36.2% (active) in [2]; 50.6% in experiment [7]; 52.9% in [8]; 6.08% in experiment [9]; 44.2% (active) in experiment [10].

Regarding `COc1ccccc1NS(=O)(=O)c1cccc(C(=O)NC2CCN(Cc3ccccc3)CC2)c1`, the inhibition was -19.5% in experiment [1]; 26.4% (active) in [2]; 26.2% in experiment [3]; 60.4% (active) in experiment [4]; 65.3% (active) in experiment [5]; 48.3% (active) in experiment [6].

For the compound `CC1(C)CC(N2CCCC2)=CC(=[N+]2CCCCC2)C1`, the inhibition in experiment [1] is -1.69%; in experiment [2], 31% (active); in experiment [3], 21.4%; in [4], 64.8% (active); in experiment [5], 54.3% (active); in [6], 52.5% (active).

Consider `NC(=S)NN=Cc1ccc(OC(=O)COc2cc(Cl)c(Cl)cc2Cl)cn1`, for which the inhibition is 1.21% in experiment [11], 5.2% in [12] and 23.4% (active) in experiment [13].

Regarding `CN(C)CCNC(=O)c1ccc(Cl)c2cc3ccccc3nc12`, the activation was 0.85% in [14] and 8.92% (active) in experiment [15].

Turning to `Cc1cccc(-n2ncc(Cl)c(Cl)c2=O)c1`, the results for the inhibition in experiment [16] and in experiment [17] were 31.5% (active) and 2.52%, respectively.

On to `COCCNC(=O)c1c[nH]c2ccc(S(=O)(=O)N3CCc4ccccc43)cc2c1=O`, for which the inhibition is 43.8% in experiment [1], 29.5% (active) in experiment [2], 20.1% in experiment [18] and 33.5% in [19].

In the case of `O=C(CSc1ncn[nH]1)Nc1nc(-c2cccc([N+](=O)[O-])c2)cs1`, the inhibition was 2.59% in experiment [16] and 3.63% in experiment [17].

As for `O=C(CCN1CCc2ccccc2C(O)(c2ccccc2)C1)c1ccc2c(c1)OCCO2` (stereo not given), the inhibition in experiment [16] is 3.17%; in experiment [17], -1.26%.

Regarding `COc1ccc(NC(=O)C(c2ccncc2)n2c(=O)c(-c3cc4ccccc4[nH]3)nc3ccccc32)cc1` (stereo not given), the figures for the inhibition in experiment [16] and in experiment [17] were 39.5% (active) and 61.5% (active), respectively.

Consider `CNc1cncc(-c2ccc(NS(C)(=O)=O)cc2)n1`, for which the inhibition was 20.8% in experiment [1] and 31% (active) in experiment [2]. The activation in experiment [20] is 8.61%; in [21], 0.06%.

As to `O=C1C(=O)N(CC2COc3ccccc3O2)c2ccccc21` (stereo not given), the inhibition in experiment [16] was -7.75%; in experiment [17], -10.2%.

Consider `Cc1cc(NC2CCCC2)n2ncc(-c3ccccc3)c2n1`, for which the inhibition is -78.1% in experiment [1], -34.6% in experiment [2], -46.2% in experiment [18] and 36.5% in experiment [19].

With `O=C(NN=Cc1ccc(N2CCOCC2)cc1)c1cc2ccccc2cc1O`, the results for the inhibition in [16] and in experiment [17] were 0.56% and 2.74%, respectively.
